# Reference: PubChem BioAssay AID463195 (Sanford-Burnham Center for Chemical Genomics, 2010)
# Out of some 330,000 compounds screened, about 4,600 (1.4%) were called active. Shown is part of a subset that was picked to be rich in actives. Values without a mark were called inactive.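 Rule for the calls: active = inhibition of 40% or more at the single tested concentration; inactive = the rest.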
# Assay: wild-type TIM10 yeast growth inhibition – luminescence, uHTS, counter-screen for tim10-1 yeast inhibitor project, primary screen (AID 463195);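 note: wild-type TIM10 isogenic control strain grown at permissive 25 °C; 0% = DMSO yeast wells and 100% = minimal medium wells without yeast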
# Conditions: S. cerevisiae TIM10 strain growth, BacTiter-Glo luminescence, 24 h; at 10 µM; active compounds read high
row,Structure (SMILES),inhibition
1,CC(C)CN1CCN(Cc2ccccc2C(F)(F)F)CC1CCO (stereo not given),-6.36%
2,Cn1c(C(=O)N2CCC(C(=O)N3CCC4(CC3)OCCO4)CC2)cc2sccc21,1.3%
3,CC[C@H]1CC2CN3CCc4c([nH]c5ccccc45)C(C(=O)OC)(C2)C13 (stereo not given in full),-1.49%
4,CC(C(=O)Nc1ccc(Cl)cc1Cl)N1CC=C(c2ccccc2)CC1 (stereo not given),15.3%
5,Cc1c(C(=O)O)cccc1-n1c(C)cc(/C=C2\C(=O)NC(=O)N(c3ccc4c(c3)OCO4)C2=O)c1C,-7.16%
6,O=[N+]([O-])c1cnc2ccc3ccccc3c2c1,-22.9%
7,Cc1cc2ccccn2c1C(C[N+](=O)[O-])c1c(F)cccc1Cl (stereo not given),52.7% (active)
8,COc1cccc(N2C(=O)NC(=O)/C(=C\c3ccc([N+](=O)[O-])s3)C2=O)c1,78.4% (active)
9,CC(=O)Cc1ccc(OC(C)C)cc1,-13.5%
10,CCCCCn1c(=O)c(C(=O)Nc2c(C)n(C)n(-c3ccccc3)c2=O)c(O)c2ccccc21,24.7%
11,CCN1c2nc3c(C)cccn3c(=O)c2CC2(C(=O)N(C)C(=O)N(C)C2=O)C1C (stereo not given),5.19%
12,C=CC12CN(C)[C@@H]3C4CO[C@H](C[C@H]41)[C@]1(C(=O)Nc4ccccc41)[C@@H]32 (stereo not given in full),-2.08%
13,C/C(CCc1c[nH]c2ccccc12)=N\O,6.37%
14,COc1ccc(CCn2c(O)c(C=NC3CC3)c(=O)[nH]c2=O)cc1OC,0.042%
15,O=c1c2ccccc2nc(-c2ccccc2)n1-c1ccccn1,9.32%
16,COC(=O)C1=C(c2ccccc2)C[C@@H]2CC[C@H]1N2C(=O)N1CCCCC1,28.7%
17,O=C1NC(=O)N(c2ccccc2)C(=O)/C1=C/c1ccc([N+](=O)[O-])s1,85.5% (active)
18,CCc1cccc2c(C#N)cn(CC(=O)N3CCOCC3)c12,9.92%
19,Cc1ccc(-c2nc3ccccc3c(=O)n2-c2ccc(Br)cn2)cc1,43.5% (active)
20,O=c1c2ccccc2nc(-c2ccc(Cl)cc2Cl)n1-c1ccncc1,18.8%
21,COc1ccc(N2C(=O)/C(=C/c3ccco3)C(=O)NC2=S)cc1,-0.32%
22,O=c1c2ccccc2nc(-c2ccco2)n1-c1ccc(Br)cn1,5.95%
23,Cc1cccc(NC(=O)N2CC3CC(C2)c2cccc(=O)n2C3)c1 (stereo not given),-9.99%
24,C/C(=N/O)c1ccc2ccc3ccccc3c2c1,40.7% (active)
25,CCN(CC)CCOC(=O)c1cc2cc(COC)ccc2o1,-10.2%
